# ssDAF12 agonist – activators of S. stercoralis DAF-12 nuclear receptor. HEK293 ssDAF-12/GRIP1 lit1-tk-luc reporter, luminescence; % of 3 µM dafachronic acid response. activation, % at 6.8 µM. 370,000 compounds, 1% hits. AID 652126;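 active = activation above the mean over all tested compounds plus 3 SD, cut at about 0.9% in these data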;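 also: 0% = DMSO-only wells and 100% = 3 µM delta7-dafachronic acid wells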
# Wee1 stabilizer – inhibitors of human Wee1 degradation; P30291; HeLa Luc-Wee1K328M stability, luciferase luminescence; 100% = proteasome inhibitor MG132 effect; reporter increase, % at 5 µM; 220,000 compounds, 1.2% hits; AID 1321;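 active = activation above the mean of all tested compounds plus 3 SD, set per screening run, cut at about 8.8% in these data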;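 also: cells exposed to compound for 20 h before luminescence read; 0% = DMSO alone and 100% = MG132 at 30 µM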
# Target sequence (P30291 whole entry K328M): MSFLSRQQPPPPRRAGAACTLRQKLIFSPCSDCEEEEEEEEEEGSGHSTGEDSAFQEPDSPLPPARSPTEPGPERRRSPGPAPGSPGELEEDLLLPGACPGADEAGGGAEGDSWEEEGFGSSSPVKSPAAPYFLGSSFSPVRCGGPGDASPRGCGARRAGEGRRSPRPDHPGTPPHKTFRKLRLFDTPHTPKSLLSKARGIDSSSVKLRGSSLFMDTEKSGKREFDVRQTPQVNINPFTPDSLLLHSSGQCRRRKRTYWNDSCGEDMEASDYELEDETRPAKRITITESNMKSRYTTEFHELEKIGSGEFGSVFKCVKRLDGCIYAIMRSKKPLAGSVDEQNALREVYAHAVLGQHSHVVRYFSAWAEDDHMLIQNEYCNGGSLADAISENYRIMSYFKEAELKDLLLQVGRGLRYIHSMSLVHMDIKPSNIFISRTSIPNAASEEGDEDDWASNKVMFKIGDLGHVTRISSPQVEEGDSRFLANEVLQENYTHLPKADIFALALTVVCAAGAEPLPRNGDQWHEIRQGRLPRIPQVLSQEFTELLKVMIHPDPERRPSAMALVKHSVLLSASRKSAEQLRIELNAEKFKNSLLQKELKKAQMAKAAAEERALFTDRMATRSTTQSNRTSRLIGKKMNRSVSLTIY
# hcDAF-12 act – H. contortus DAF-12 activation, primary screen | HEK293 hcDAF-12 lit1-tk-luc reporter, luminescence; 0% DMSO, 100% Δ7-dafachronic acid | activation, % at 6.8 µM | 370,000 compounds, 1.4% hits | AID 652067;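 active = activation above the mean of all tested compounds plus 3 SD, cut at about 5.5% in these data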;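 also: 100% = response to 3 µM Δ7-dafachronic acid high control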
# DAX1 inh-1 – NR0B1 (DAX1) inhibition; HEK293 Gal4-DAX1 luciferase reporter, luminescence; inhibition, % at 6.75 µM; 340,000 compounds, 0.99% hits;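 active = inhibition above the mean over all tested compounds plus 3 SD, cut at about 4.2% in these data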;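 also: 0% = DAX1-transfected cells with DMSO and 100% = empty-vector control cells with DMSO; inhibition shows as a rise in luminescence from relieved DAX1 repression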
# DAX1 inh-2 – DAX1 (NR0B1) inhibition, primary screen; HEK293T StAR-luciferase reporter, SF-1/DAX-1 repression relief; inhibition, % at 6.8 µM; 370,000 compounds, 1.1% hits; AID 652010;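 active = inhibition above the mean over all tested compounds plus 3 SD, cut at about 3.6% in these data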;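 also: 0% = DAX-1 cells with DMSO and 100% = cells lacking DAX-1 with DMSO; higher inhibition means more luminescence from relief of DAX-1 repression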
# hgDAF12 agonist – activates the H. glycines DAF-12 receptor ligand-binding domain | HEK293 GAL4-hgDAF12 UAS-luciferase reporter, agonist luminescence; normalized to butyrate control | activation, % at 6.8 µM | 370,000 compounds, 1.8% hits | AID 687014;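 active = activation above a cutoff set at the mean of all screened compounds plus 3 SD, cut at about 10% in these data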;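 also: 0% = DMSO wells and 100% = sodium butyrate wells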
# * hit, by the source's call; . = no result given. An excerpt weighted towards active compounds, which were near 4.6% of everything screened.
SMILES,ssDAF12 agonist,Wee1 stabilizer,hcDAF-12 act,DAX1 inh-1,DAX1 inh-2,hgDAF12 agonist
COc1cccc(-c2csc3ncnc(Sc4nnnn4C)c23)c1,-1,.,0,-3,-1,-4
CC(=O)Nc1ccc(CNc2ncnc3ccc(-c4c(C)noc4C)cc23)cc1,1.2*,.,6.3*,4,2,-1
COc1ccc(N2CC(C(=O)Nc3nnc(SCC(=O)NCC4CCCO4)s3)CC2=O)cc1 (centres undefined),0,.,-1,0,0,1
COc1ccc(-c2nc3ccc(Br)cn3c2Cc2ccsc2)cc1OC,-1,.,1,.,1,4
O=C(CCCc1ccccc1)NC1CC1,-1,0,5.7*,0,0,1
Cc1ccc(S(=O)(=O)N2CCN(c3cnn(-c4ccccc4)c(=O)c3Cl)CC2)cc1,-1,-1,0,4.7*,1,0
COc1ccc(C(=O)N[C@H](C(=O)Nc2cccc(S(=O)(=O)N3CCOCC3)c2)C(C)C)cc1,-1,.,0,1,-1,1
O=C(CN(CC(=O)N1CCOCC1)S(=O)(=O)c1ccc(Br)s1)N1CCOCC1,-1,3,0,6.8*,0,1
CC(=O)Nc1cc2c(cc1Cl)-c1ccccc1C2O (centres undefined),0,.,5.9*,2,-1,3
O=C(CSCC(=O)N1CCCCC1)Nc1nc(-c2ccc(Cl)s2)cs1,-1,-1,5,0,-1,7
COC(=O)C1CN(CCO)CCS(=O)(=O)N1Cc1cn(Cc2cccc(Cl)c2)nn1 (centres undefined),0,.,-2,.,-1,-1
CCOC(=O)c1cnc(SC)nc1N,-1,0,-1,0,0,1
Cc1cc(O)ccc1Nc1nc(-c2cccnc2)cs1,0,.,2,1,2,12*
CC(C)N1CCN(Cc2ccc(-c3ccccc3)cc2)CC1CCO (centres undefined),-2,.,-1,1,0,-2
COc1ccc(NC(=S)N2CCN(Cc3cccc(F)c3)CC2)c(OC)c1,-2,-2,0,5.0*,0,-1
CCOC(=O)CSc1ccc(C(=O)Nc2ccc(OC)cc2)cn1,0,9.4*,0,-1,0,8
Brc1ccc(CSc2nnc(SCc3ccccc3)s2)cc1,-1,.,-2,.,1,-2
Cc1cccc(-c2nnc(-c3ccc4ccccc4c3)o2)c1,0,.,4,4.3*,3.6*,12*
CSc1nsc(SCC(=O)Nc2ccc(OC(C)=O)cc2)n1,0,8,1,3,2,11*
CCSc1nc2c(c(=O)[nH]1)C(C(C)C)C(C#N)=C(N)O2 (centres undefined),0,9.1*,-2,1,0,-2
CCOC(=O)[C@@]12CN(C(=O)OC(C)(C)C)CC=C1N(Cc1ccc(OC)cc1)C(=O)[C@H]2CC(=O)NCc1ccc(C)o1,-1,.,-3,.,-1,-2
Nc1ccccc1SCC(=O)Nc1ccc2c(c1)OCO2,0,.,1,0,4.2*,5
O=C1C2C3c4ccccc4C(c4ccccc43)[C@@H]2C(=O)N1c1nc(-c2ccccc2)cs1 (some centres undefined),-1,0,-2,5.0*,0,4
Cc1cc(C(=O)CN2C(=O)C3CC=CCC3C2=O)c(C)n1-c1ccccc1 (centres undefined),-1,9,5,1,2,11*
CN(C)C=Nc1ccc(Cl)c(Cl)c1,-1,0,-2,2,0,2
SMILES,ssDAF12 agonist,Wee1 stabilizer,hcDAF-12 act,DAX1 inh-1,DAX1 inh-2,hgDAF12 agonist
CCOc1ccccc1C(O)C1=CC(=O)c2ccccc2C1=O (centres undefined),-1,.,6.2*,-1,1,-2
COc1ccc2cc(C3(C)NC(=O)N(CC(=O)N4CCCCC4)C3=O)ccc2c1 (centres undefined),-1,.,1,-1,4.1*,-2
O=C(CN1C(=O)C2CCCCC2C1=O)OCn1nnc2ccccc2c1=O (centres undefined),-2,-4,1,6.4*,0,1
O=[N+]([O-])c1ccc2nc(COCc3nc4ccccc4[nH]3)[nH]c2c1,-1,.,-4,.,.,-5
O=C(O)C(Cc1ccccc1)N1C(=O)c2ccccc2C1=O (centres undefined),-1,-1,0,-2,0,-2
COc1ccc(CCNC(=O)Cc2ccccc2)cc1OC,-1,.,1,5.6*,0,1
N/C(Cc1cccc2ccccc12)=N\OC(=O)c1cccs1,.,0,.,1,.,.
Cc1ccccc1S(=O)(=O)N1CCCc2nc(-c3ccc(Br)cc3)ccc21,-1,.,0,.,0,0
CCOc1ccccc1C(=O)N[C@H](C(=O)Nc1nc2c(s1)CCCC2)C(C)C,4.1*,1,3,0,0,6
Cc1ccc(NC2=C/C(=N/S(=O)(=O)c3cccs3)c3ccccc3C2=O)cc1,0,1,5.8*,0,0,7
O=C(Nc1nc2ccc(S(=O)(=O)N3CCCC3)cc2s1)C1CCCCC1,-1,11*,-2,-1,-2,2
Cc1ccc2nc(N3CCN(Cc4nnnn4C4CCCC4)CC3)c(C#N)cc2c1,0,-2,-1,5.7*,1,5
Cc1ccccc1/C=N/Nc1nc2ccccc2[nH]1,-1,6,1,0,1,9
CSc1nc2ccc(NC(=O)c3cccs3)cc2s1,-1,.,3,-1,3,11*
C[C@@H]1CCCCO[C@@H](CN(C)S(=O)(=O)c2ccccc2)[C@@H](C)CN([C@H](C)CO)C(=O)c2cc(N(C)C)ccc2O1,-1,.,-1,1,0,2
Cc1ccccc1C(=O)N/N=C/c1ccncc1,-1,-3,0,2,0,2
O=c1c2ccccc2sn1-c1ccc(S(=O)(=O)N2CCCCC2)cc1,1.1*,-3,0,-1,0,2
COc1ccc(NC(=O)c2sc(=O)n(Cc3ccc(F)c(Cl)c3)c2C)cc1OC,-2,.,-4,.,-1,-5
CS(=O)(=O)N1CCc2cc(C(=O)Nc3ccccc3Cl)ccc21,-1,.,-1,21*,1,3
Cc1ccccc1C(=O)NCCOc1ccccc1Cl,1.1*,.,3,5.0*,2,12*
CC(C)(CCc1ccccn1)C(=O)CCCc1ccccn1,-1,.,1,-1,-1,3
Cn1c(-c2ccccc2Br)n[nH]c1=S,-1,1,5.6*,-1,0,0
COc1ccc(CNC(=O)[C@H](C)NC(=O)C2CCN(C(=O)[C@H](CCSC)NC(=O)OC(C)(C)C)CC2)cc1,-2,.,-1,6.2*,1,-2
O=C(CCl)NC1CCCCN(Cc2ccc(OC(F)(F)F)cc2)C1=O (centres undefined),-2,.,-2,.,-4,-3
CC(=O)N(CC#CCN(C(C)=O)c1ccccc1)c1ccccc1,0,.,2,2,2,3

# Bioassay records deposited in PubChem BioAssay by The Scripps Research Institute Molecular Screening Center.
